# Assay outcomes: PubChem, National Center for Advancing Translational Sciences (NCATS)
# FMDV inh = foot and mouth disease virus antiviral activity; AID 1159524; Potency, µM (top dose mostly 57.9 µM), inactives show top-dose activity change, negative = inhibition, usual class: inhibitors; FMDV antiviral cell-based qHTS; 1.2% of 410,000 active; calls by dose curve; tested in HEK293T cells; further: read-out not given here; potency means the concentration at half of the fitted maximal effect; nearly all actives have a fitted effect of over 45% in size
# Marburg entry inh = Marburg virus entry inhibition | 1.8% of 300,000 active | Marburg virus pseudotyped entry inhibition, cell reporter | Potency, µM (titrated, usually from 37.8 µM), for inactives: at the highest dose activity change, negative = inhibition, hits mostly inhibitors; calls by dose curve; tested in HEK293 cells; further: potency means the concentration at half of the fitted maximal effect
# HCMV inh = human cytomegalovirus inhibition. HFF cells, HCMV-luciferase reporter, 72 h; active compounds read low. activity change, negative = inhibition, % at 57.5 µM. 4.5% of 410,000 active. AID 1259415; in the data active means activity change below about -60%; inconclusive means no clear call, values can overlap the other calls; inactive means above about -39%
#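 Human foreskin fibroblasts infected with luciferase-reporter HCMV at MOI 1 PFU/cell, compounds at two doses. Luciferase measured 72 h post infection; normalized to buffer-only basal and Salinomycin (10uM) controls.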
# Lassa entry inh = inhibitors of Lassa virus binding or cell entry. Lassa virus pseudotype entry inhibition, cell reporter. Potency, µM (top dose mostly 37.9 µM), for inactives: top-dose activity change, negative = inhibition, hits mostly inhibitors. 1.2% of 300,000 active; calls by dose curve; tested in HEK293 cells; further: potency means the concentration at half of the fitted maximal effect; nearly all actives have a fitted effect of over 50% in size
# Numbers without * were called inactive; ? = inconclusive; . = not tested or not shown; + = active, no number; [ ] = another dose, or the depositor's remark. Most compounds without a hit are left out; they make up all but 6.2% or so of the library. On the % scale 0 is the no-effect control and ±100 the full control effect.
SMILES,FMDV inh,Marburg entry inh,HCMV inh,Lassa entry inh
COc1cc2[nH]c(=S)nc(NCc3cccnc3)c2cc1OC,-2%,-5%,-16,.
NC(=O)CN(C/C=C/c1ccccc1)C/C=C/c1ccccc1,-10%,.,3,.
c1ccc(-c2cncnc2)cc1,2%,.,54,.
Cc1ccc(CNC(=O)CN(Cc2ccccc2)S(C)(=O)=O)cc1,-14%,2%,-2,-13%
CCCOc1ccc(C2Nc3cccc4cccc(c34)N2)cc1,5%,-24%[46.1 µM],71,0%[46.1 µM]
COc1ccc(Br)cc1CC1C(=O)Nc2ccccc21 (stereo not drawn),?,?,-74*,-2%[46.1 µM]
COc1ccc(CCNC(=O)Cn2c(-c3nonc3N)nc3ccccc32)cc1OC,?,-28%[46.1 µM],1,13%
Cc1nn(Cc2ccc(Cl)cc2Cl)c(C)c1NC(=O)C1C2CCC(O2)C1C(=O)O (stereo not drawn),?,-24%[46.1 µM],-64*,5%
O=c1oc2ccccc2c2c1nnn2CCO,-12%,18%[46.1 µM],-63*,9%
COc1ccc(CNC(=O)[C@H](C)N2C(=O)N3CCc4c([nH]c5ccccc45)[C@@]3(C)C2=O)cc1OC,32µM*,.,?,.
O=C(/C=C/c1ccc(F)cc1)c1ccccc1Br,22µM*,-28%,-82*,?
C=C(C)CSc1nnc([C@@H]2CCCN2)o1,2%,-11%,1,5%
CC(=O)Nc1cccc(C(=O)/C=C/c2ccc(Br)cc2)c1,25µM*,15µM*,-71*,?
O=C(Nc1cccc(NC(=O)c2nccc3ccccc23)c1)c1ccco1,.,-29%,-97*,4%
COc1ccc(-c2cnnc(N/N=C/c3ccc(O)c(O)c3)n2)cc1,-11%,?,31,4.6µM*
CN(CCOc1ccccc1)CC(=O)Nc1cccc(C#N)c1,3%,-18%[46.1 µM],-65*,2%
Cc1cc(C)c(C2=NOC3C4CCC(C4)C23)c(C)c1 (stereo not drawn),-21%,3%,-63*,-7%
CCOc1cccc(C(=O)Nc2ccc3oc(Cc4ccc(Cl)cc4)nc3c2)c1,8.9µM*,?,-60*,?
c1ccc2sc(N3CCCN(Cc4nc(-c5cnccn5)no4)CC3)nc2c1,-19%,?,-79*,9%[46.1 µM]
CC(=O)O[C@@]12CO[C@@H]1C[C@@H](O)[C@@]1(C)C(=O)[C@H](O)C3=C(C)[C@@H](OC(=O)[C@H](O)[C@@H](NC(=O)c4ccccc4)c4ccccc4)C[C@@](O)([C@@H](OC(=O)c4ccccc4)C12)C3(C)C (stereo partly drawn),-23%,.,?,.
O=[N+]([O-])c1ccc(O)c(/C=N/NC2=NS(=O)(=O)c3ccccc32)c1,-6%,?,22,-1%[46.1 µM]
Cc1cc(C(F)(F)F)nc(SCC(=O)Nc2ccccc2)n1,-19%,23%,-9,16%
CSc1nc(N)nc(SCC(=O)OC(C)C)c1C#N,-19%,13%,-108*,-3%
Cc1ccc(CNC(=O)CCNS(=O)(=O)c2ccc3c(c2)CCCC(=O)N3)cc1,-19%,.,-6,21%[46.1 µM]
COc1ccccc1NS(=O)(=O)c1cccc(C(=O)N/N=C/c2ccc([N+](=O)[O-])o2)c1,?,?,-36,14µM*
SMILES,FMDV inh,Marburg entry inh,HCMV inh,Lassa entry inh
NC(=O)C1CCN(Cc2nc3cc(Cl)ccc3c(=O)[nH]2)CC1,-22%,4%,-13,25%
NS(=O)(=O)c1ccc(N=Nc2c(O)[nH]c3ccc(C(=O)NCCCn4ccnc4)cc23)cc1,.,.,.,3.1µM*
Cc1ccc(-n2ncc(C(=O)N3CCN(c4ccccc4F)CC3)c2C2CCN(C(=O)OC(C)(C)C)CC2)cc1C,-1%,.,+,?
CCOC(=O)Cn1cnc2c(nnn2-c2ccc(OC)cc2)c1=O,19%,7%,-12,17%
CCCCCCCCNS(=O)(=O)CCNCCc1ccccc1,-13%,.,-17,.
Cc1cccc(/C=C/C(=O)c2ccc(NC3=NCCCS3)cc2)c1,?,?,-98*,2%
O=C1C(Cl)=C(Nc2ccc3cn[nH]c3c2)C(=O)c2ccccc21,20µM*,?,-100*,3.5µM*
CC(=O)N1CCc2c(sc3c2c(=O)n(CCc2ccccc2)c(=O)n3Cc2ccc(Cl)cc2)C1,?,?,-106*,.
CCOC(=O)N1CCC(NC(=O)c2cnn(-c3ccc(F)cc3F)c2C2CCN(C(=O)OC(C)(C)C)CC2)CC1,-9%,.,+,?
O=C(O)c1cnn(-c2ccccc2)c1C(F)(F)F,2%,?,-80*,22%
CCOc1ccccc1NC(=O)COC(=O)c1cc(C)oc1C,-8%,8%,-5,9%
Nc1cccc(-c2nc3cc(S(=O)(=O)c4ccc5oc(-c6cccc(N)c6)nc5c4)ccc3o2)c1,-22%,?,-83*,?
CC(NNC(=S)N1CCCCCC1)c1ccc2ccccc2n1 (stereo not drawn),57%,.,-94*,.
Cc1n[nH]c(C)c1S(=O)(=O)N(CC(=O)Nc1ccc(C(F)(F)F)cc1)c1ccc(C(C)C)cc1,-27%,?,-96*,-6%[46.1 µM]
CCCCCCOC(=O)C(C#N)c1nc2ccccc2nc1N1CCN(CC)CC1 (stereo not drawn),-28%,4.6µM*,-24,?
c1ccc(-n2nnnc2Oc2cccc3cccnc23)cc1,.,?,-28,-20%
Cc1cc(=O)oc2cc(OCC(=O)Nc3ccc(CN4CCOCC4)cc3)c(Cl)cc12,-5%,.,-18,.
COCCCNC(=O)C[C@H]1C[C@H](C(=O)N2CCCCC2)[C@@]2(CCc3ccccc3)c3[nH]c4cc(CCC(=O)N(C)C)ccc4c3CCN2C1=O,61%,-7%,.,.
CCCCN(CCCC)S(=O)(=O)c1ccc(NC(=O)c2cccs2)cc1,0%,18µM*,?,?
COc1ccccc1CN1CC(C(=O)NCC2(O)CCCCC2)CCC1=O (stereo not drawn),-8%,.,-64*,.
O=C(CCCn1c(=S)[nH]c2ccsc2c1=O)Nc1ccc2c(c1)OCCO2,-18%,12%[46.1 µM],-75*,.
CCOc1ccc(CN(C)C(C)C(=O)Nc2ccc([N+](=O)[O-])cc2Cl)cc1OC (stereo not drawn),22µM*,?,?,1%
CC(C)C1CC(CCNCc2ccc(N(C)C)cc2)(c2ccccc2)CCO1 (stereo not drawn),-23%,?,?,?
CC1(C)CC2CC(C)(CN2c2ncnc3ccccc23)C1 (stereo not drawn),.,?,-63*,-30%
O=C(NC(=S)Nc1ccccc1Br)C1CCCCC1,14%,-2%,75,?
SMILES,FMDV inh,Marburg entry inh,HCMV inh,Lassa entry inh
O=S(=O)(Cc1ccc(Cl)cc1)c1ccccc1-c1nnc(-c2ccccc2)o1,-14%,-6%,31,?
Cc1cc(C)n(C(=O)CCCC(=O)n2nc(C)cc2C)n1,-8%,-1%,-7,3%
O=C(CN(Cc1ccco1)Cc1ccco1)Nc1cc(S(=O)(=O)N2CCCCC2)ccc1Cl,?,.,-83*,.
CN(C)c1ccc(C=Cc2nccc3ccccc23)cc1,32%,.,8,.
Cc1ccc(C)c(CN2C(=O)c3ccccc3Sc3ccc(C(=O)N4CCC5(CC4)OCCO5)cc32)c1,-9%,.,-72*,?
CC(C)C(=O)Nc1nc2cc3c(cc2s1)OCO3,-3%,.,-11,.
Cc1cc(C(=O)NNC(=O)c2cccs2)nn1C(C)(C)C,-5%,.,8,.
O=C1NC(Cc2ccc(O)cc2)c2nc3ccc(Cl)cc3c(=O)n2-c2cc3ccccc3cc21 (stereo not drawn),?,.,-106*,.
